Experimental data: PubChem BioAssay (NCATS)
Inconclusive results are not listed. The source made the active and inactive calls. Calls follow the shape of the dose curve; as a rule, active = well fitted inhibition curve with a large enough effect; inconclusive = small, poorly fitted or top-dose-only effect; inactive = flat fitted curve, though single readings scatter.

Tests used:
Assay in all cases: qHTS profiling for inhibitors of Plasmodium falciparum proliferation (AID 504749); also: nearly all actives have a fitted effect of over 60% in size
Settings in all cases: P. falciparum in erythrocytes, SYBR Green DNA, 72 h; series mostly up to 28.7 µM
ATS95 = test system: ATS95
Procedure, shortened: (§1)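 Infected RBCs, 0.3% parasitemia/2.5% Hct final; cpd 72 h, 37 C, 5% CO2; lysis buffer with saponin/triton/SYBR Green I, o/n RT dark; FI 485/535; norm. to artemisinin (0.29 uM) and DMSO.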

C2A = test system: C2A
Procedure, shortened: as §1

CP211 = test system: CP211
Procedure, shortened: as §1

CP215 = test system: CP215
Procedure, shortened: as §1

CP217 = test system: CP217
Procedure, shortened: as §1

CP250 = test system: CP250
Procedure, shortened: as §1

CP252 = test system: CP252
Procedure, shortened: as §1

CP256 = test system: CP256
Procedure, shortened: as §1

CP262 = test system: CP262
Procedure, shortened: as §1

CP265 = test system: CP265
Procedure, shortened: as §1

CP266 = test system: CP266
Procedure, shortened: as §1

CP269 = test system: CP269
Procedure, shortened: as §1

CP325 = test system: CP325
Procedure, shortened: as §1

CP329 = test system: CP329
Procedure, shortened: as §1

ECU = test system: ECU
Procedure, shortened: as §1

FAB9 = test system: FAB9
Procedure, shortened: as §1

P93_24 = test system: P93_24
Procedure, shortened: as §1

PAD = test system: PAD
Procedure, shortened: as §1

PC26 = test system: PC26
Procedure, shortened: as §1

SC27B = test system: SC27B
Procedure, shortened: as §1

Measured: Potency

C/C=C1\C2C=C(C)CC1(N)c1ccc(=O)[nH]c1C2 (stereo not given)
inactive: all assays above
